# According to PubChem BioAssay (NCATS):
# Records with an inconclusive call do not appear. Entries that show only a call come without a potency. Calls of active or inactive are those of the source. Calls come from the whole dose curve; as a rule, active = well fitted curve in the direction sought with a large enough effect; inconclusive = small, poorly fitted or top-dose-only effect, or another doubt; inactive = no such curve, though single readings can be large; an effect the other way counts as inactive or inconclusive.
# Experiments:
# [1] = test system: Zika virus NS2B-NS3 protease (unlinked complex); experiment: Primary screen GU Rhodamine qHTS for Zika virus inhibitors: Unlinked NS2B-NS3 protease assay (AID 1347159); conditions: Recombinant ZIKV NS2B-NS3 protease, Rhodamine110 substrate fluorescence; series mostly up to 107 µM; note: nearly all actives have a fitted effect of over 60% in size; note: potency is the fitted concentration of half-maximal effect
# Outline: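 A qHTS format was used, with compound concentrations ranging up to 114 microM. Each compound was preincubated with 25 nM NS2B-NS3 protease, and the substrate was then added at 1.5 microM. Curves were fitted with a 4-parameter Hill model.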
# [2] = test system: Zika virus NS2B-NS3 protease (linked construct); experiment: Primary screen NINDS Rhodamine qHTS for Zika virus inhibitors (AID 1347160); conditions: purified NS2B-NS3 protease, Rhodamine110 substrate fluorescence; series mostly up to 57.1 µM; note: nearly all actives have a fitted effect of over 55% in size; note: potency is the fitted concentration of half-maximal effect
# Outline: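 Kinetic fluorescence (Ex 480 nm, Em 540 nm) over 15 min with 1.5 microM Rhodamine110 peptide and 25 nM linked protease.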
# [3] = Confirmatory screen NINDS Rhodamine qHTS for Zika virus inhibitors (AID 1347161); conditions: purified enzyme assay, Rhodamine110 substrate fluorescence, 15 min; series mostly up to 114 µM; note: nearly all actives have a fitted effect of over 60% in size; note: potency is the fitted concentration of half-maximal effect
# Outline: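 Each compound, titrated, sat 15 min with 25 nM linked protease before 1.5 microM Rhodamine110 substrate went in. Fluorescence gain over the next 15 min, in pH 8.0 Tris with Tween 20, gave Hill-fitted curves.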
# [4] = Vero cells viability qHTS for Zika virus inhibitors (AID 1347167); conditions: cytotoxicity counter-screen (Zika); series mostly up to 45.9 µM; note: potency is the fitted concentration of half-maximal effect
# Outline: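 Cells seeded at 2.5 x 10^5 cells/mL in DMEM with 4% FBS and attached overnight at 37 degrees C, then exposed to compound for 24 to 48 hours. Viability read as ATP content by CellTiter Glo luminescence.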
# [5] = test system: Zika virus NS2B-NS3 protease (linked); experiment: 384 well plate NINDS AMC confirmatory qHTS for Zika virus inhibitors (AID 1347163); conditions: Recombinant NS2B-NS3 protease, Ac-VKTGKR-AMC fluorescence; series mostly up to 100 µM; note: nearly all actives have a fitted effect of over 50% in size; note: potency is the fitted concentration of half-maximal effect
# Outline: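 Linked protease 5/30/60 nM final; cpds up to 1 mM final, ~15 min preinc. Substrate Ac-VKTGKR-AMC 30 microM final. RT, dark, 25 min; FI ex 355/em 460; normalized to no-enzyme/no-inhibitor ctrls.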
# [6] = test system: Zika virus NS2B-NS3 protease (linked construct); experiment: 384 well plate NINDS Rhodamine confirmatory qHTS for Zika virus inhibitors (AID 1347164); conditions: rhodamine-110 peptide substrate fluorescence; series mostly up to 100 µM; note: nearly all actives have a fitted effect of over 65% in size; note: potency is the fitted concentration of half-maximal effect
# Outline: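 Compounds are incubated about 15 minutes with linked protease (5, 30 or 60 nM final). Rhodamine 110-tagged Ac-LKRR substrate (10 microM final) is added and fluorescence measured after 25 minutes.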
# [7] = qHTS to identify inhibitors of the type 1 interferon - major histocompatibility complex class I in skeletal muscle: primary screen against the NCATS LOPAC collection (AID 1347405); conditions: iHSKM muscle cells, IFN-b-induced MHC-I HiBiT luminescence, 24 h; series mostly up to 45.9 µM;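 note: lytic HiBiT luminescence reporting HLA-B protein level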
# Outline: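 Immortalized human C25cl48 myoblasts with HiBiT knocked into endogenous HLA-B*08:01 were stimulated with 4.0 ng/ml IFN-beta and given compounds in a 7-point, 1:4.3 titration from 46 uM final; after 24 hrs, lytic HiBiT luminescence was read.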
# [8] = Tertiary RLuc qRT-PCR qHTS assay for Zika virus inhibitors (AID 1347169); conditions: infected Vero cells, reporter luminescence, 48-72 h; series mostly up to 89.2 µM; note: nearly all actives have a fitted effect of over 55% in size; note: potency is the fitted concentration of half-maximal effect
# Outline: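 Orthogonal cell-based infection assay using recombinant ZIKV-RLuc (Cambodian) in Vero cells; compound added prior to virus at MOI 1-2. Incubation lasts 48-72 hrs at 37 degrees C before live-cell Renilla substrate is added and luminescence measured.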
# [9] = qHTS to identify inhibitors of the type 1 interferon - major histocompatibility complex class I in skeletal muscle: primary screen against the NCATS Pharmaceutical Collection (AID 1347407); conditions: human skeletal muscle cells, IFN-b-induced MHC-I HiBiT luminescence, 24 h; series mostly up to 45.9 µM;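 note: luminescence of HiBiT knocked into endogenous HLA-B as interferon-induced MHC class I level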
# Outline: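 Cells were seeded with 4 ng/ml IFN-beta, incubated 1 h, then dosed with compounds over eight 1:5 steps up to 46 uM final. After 24 h at 37 C, HiBiT lytic reagent was added and luminescence read after 10 min lysis in the dark.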
smiles,measurement,setting,value
CN1CCC(CNc2ccc3ncc(-c4cccc(OC(F)(F)F)c4)n3n2)CC1,Potency,[1],inactive
same,Potency,[2],inactive
same,Potency,[3],inactive
CCN1CCN(Cc2ccc(-c3cc4c(N[C@H](C)c5ccccc5)ncnc4[nH]3)cc2)CC1,Potency,[3],inactive
same,Potency,[4],53.7 µM (active)
O=C(c1cncc(Br)c1)N1CCC(N2CCCC2)CC1,Potency,[2],inactive
O=c1c2ccccc2nc2n1CCc1c-2[nH]c2ccccc12,Potency,[1],inactive
same,Potency,[2],inactive
same,Potency,[3],62.2 µM (active)
same,Potency,[5],inactive
same,Potency,[6],56.2 µM (active)
same,Potency,[4],inactive
same,outcome,[7],inactive
O=C(Nc1cc(C(F)(F)F)cc(C(F)(F)F)c1)c1cc(Cl)ccc1O,Potency,[1],2.82 µM (active)
same,Potency,[2],7.94 µM (active)
same,Potency,[3],7.84 µM (active)
same,Potency,[5],inactive
same,Potency,[6],35.5 µM (active)
same,Potency,[4],1.47 µM (active)
same,Potency,[8],0.415 µM (active)
C#Cc1cccc(Nc2ncnc3cc(OC)c(OCCCCCCC(=O)NO)cc23)c1,Potency,[2],inactive
CCS(=O)(=O)c1cccc(-c2cc(C(=O)NC3CCN(C)CC3)c(C)c3[nH]c4ncc(C)cc4c23)c1,Potency,[1],inactive
same,Potency,[2],inactive
same,Potency,[3],inactive
same,Potency,[4],inactive
COc1ccc(OC)c(-c2nnc3ccc(-c4ccc(OC)c(O[C@@H]5CCOC5)c4)nn23)c1,Potency,[2],inactive
COc1cc(C)c(Sc2cnc(NC(=O)c3ccc(CNC(C)C(C)C)cc3)s2)cc1C(=O)N1CCN(C(C)=O)CC1 (stereo not drawn),Potency,[2],inactive
COCCOc1ccc2c(c1)ncn2-c1ccc2cccc(N3CCC(N)CC3)c2n1,Potency,[1],inactive
same,Potency,[2],inactive
Cc1ccc(C(=O)Nc2cccc(C(F)(F)F)c2)cc1-c1ccc2nc(NCCN3CCOCC3)ncc2c1,Potency,[1],inactive
same,Potency,[2],inactive
same,Potency,[3],inactive
same,Potency,[4],inactive
CCc1c2c(nc3ccc(O)cc13)-c1cc3c(c(=O)n1C2)COC(=O)[C@]3(O)CC,Potency,[1],inactive
same,Potency,[2],10 µM (active)
same,Potency,[3],inactive
same,Potency,[8],0.0658 µM (active)
Clc1ccc2ncc(-c3cccc(NC4CNC4)n3)n2c1,Potency,[2],inactive
O=C(CCCCCCNC(=O)c1cnc(N(c2ccccc2)c2ccccc2)nc1)NO,Potency,[2],inactive
CCOc1ccccc1OCCNC(C)Cc1ccc(OC)c(S(N)(=O)=O)c1 (stereo not drawn),Potency,[2],inactive
O=C(O)C1(Cc2cccc(Nc3nccs3)n2)CCC(Oc2cccc(Cl)c2F)CC1 (stereo not drawn),Potency,[1],6.31 µM (active)
same,Potency,[2],4.47 µM (active)
same,Potency,[3],3.5 µM (active)
same,Potency,[5],3.16 µM (active)
same,Potency,[6],14.1 µM (active)
same,Potency,[4],inactive
CC(=O)SC[C@@H](C)C(=O)N1CCC[C@H]1C(=O)N[C@@H](Cc1ccccc1)C(=O)O,outcome,[9],inactive
Cn1c2ccccc2c2c3c(c4c5ccccc5n(CCC#N)c4c21)CNC3=O,Potency,[2],inactive
CCn1cc(-c2ccnc3[nH]c(-c4cccc(CN(C)C)c4)cc23)c(-c2ccc(NC(=O)N(C)C)cc2)n1,Potency,[1],inactive
same,Potency,[2],inactive
same,Potency,[3],inactive
same,Potency,[4],inactive
COc1cc2c(cc1-c1c(C)noc1C)ncc1[nH]c(=O)n([C@H](C)c3ccccn3)c12,Potency,[1],inactive
same,Potency,[3],inactive
same,Potency,[8],0.37 µM (active)
Cc1cc(Nc2ncnc3ccc(-c4ccc(CNCCS(C)(=O)=O)o4)cc23)ccc1Oc1ccn2ncnc2c1,Potency,[2],inactive
Cc1cn(-c2cc(NC(=O)c3ccc(C)c(Nc4nccc(-c5cccnc5)n4)c3)cc(C(F)(F)F)c2)cn1,Potency,[2],inactive
Cc1cc(N2CCOCC2)cc2[nH]c(-c3c(NC[C@@H](O)c4cccc(Cl)c4)cc[nH]c3=O)nc12,Potency,[2],inactive
same,Potency,[3],44 µM (active)
same,Potency,[5],inactive
same,Potency,[4],inactive
Cc1nc2ccc(CN(C)c3ccc(C(=O)N[C@@H](CCC(=O)O)C(=O)O)s3)cc2c(=O)[nH]1,outcome,[9],inactive
O=C(O)Cn1nnc(-c2cc(N3CCC(Oc4cc(F)ccc4Br)CC3)no2)n1,Potency,[1],22.4 µM (active)
same,Potency,[2],inactive
same,Potency,[3],35 µM (active)
same,Potency,[5],inactive
same,Potency,[6],79.4 µM (active)
same,Potency,[8],1.17 µM (active)
CC(C)(O)CCc1ccc(OCc2cc(-c3cccc(OC(F)F)c3)c3ncccc3c2)cc1,Potency,[2],inactive
COc1cc2c(Oc3ccc(NC(=O)C4(C(=O)Nc5ccc(F)cc5)CC4)cc3F)ccnc2cc1OCCCN1CCOCC1,Potency,[1],inactive
same,Potency,[2],inactive
OCc1ccc(-c2ccc(-c3ccc(CO)s3)o2)s1,Potency,[2],inactive
CCN(CC)CCCCNc1ncc2cc(-c3cc(OC)cc(OC)c3)c(NC(=O)NC(C)(C)C)nc2n1,Potency,[3],inactive
Cc1c(Cn2c(C)nc3c(C(=O)O)cc(N4CCOCC4)cc32)cccc1C(F)(F)F,Potency,[2],inactive
Cc1cnc(-c2cnc(NCCNc3ccc(C#N)cn3)nc2-c2ccc(Cl)cc2Cl)[nH]1,Potency,[2],inactive
NC(=O)c1cccc2cn(-c3ccc([C@@H]4CCCNC4)cc3)nc12,Potency,[1],inactive
same,Potency,[2],inactive
Nc1nccc(Oc2ccc(NC(=O)c3c[nH]cc(-c4ccc(F)cc4)c3=O)cc2F)c1Cl,Potency,[2],inactive
CN(C1CCc2c(c3ccccc3n2CC(=O)O)C1)S(=O)(=O)c1ccc(F)cc1 (stereo not drawn),Potency,[2],inactive
CCOC(=O)C1=C(C)NC2=C(C(=O)CC(C)(C)C2)C1c1ccc(-c2ccccc2)cc1 (stereo not drawn),Potency,[1],inactive
same,Potency,[2],inactive
same,Potency,[3],inactive
same,Potency,[5],inactive
same,Potency,[6],inactive
same,Potency,[4],inactive
CC[C@@]1(O)C(=O)OCc2c1cc1n(c2=O)Cc2cc3cc(O)ccc3nc2-1,Potency,[2],20 µM (active)
CCCCCN(CCC12CC3CC(CC(C3)C1)C2)C(=O)NCCCc1ccncc1,Potency,[2],inactive
Cc1cn2c(-c3cn[nH]c3)cnc2c(Nc2ccc(C(=O)N3CCNCC3)cc2F)n1,Potency,[2],inactive
COc1cc(C(=O)NS(=O)(=O)c2ccccc2C)ccc1Cc1cn(C)c2ccc(NC(=O)OC3CCCC3)cc12,Potency,[3],1.56 µM (active)
same,Potency,[5],141 µM (active)
same,Potency,[6],28.2 µM (active)
same,Potency,[4],inactive
same,outcome,[9],inactive
CC(C)c1ccccc1Cc1cc(C(=O)Nc2ccc(S(=O)(=O)c3ccccc3C(C)(C)C)cc2)c(O)c(O)c1O,Potency,[3],90.3 µM (active)
same,Potency,[5],2.24 µM (active)
same,Potency,[6],1.58 µM (active)
same,Potency,[4],inactive
same,Potency,[8],inactive
